# This is a sample that favours compounds with a hit; in the whole collection about 3.2% have one here.
# MsrA inh: inhibitors of bovine MsrA; purified bovine MsrA, absorbance read-out; inhibition, % at 15.5 µM; 360,000 compounds, 0.75% hits; in the data active = inhibition above about 4.5%;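 note: 0% = vehicle wells with enzyme and 100% = reference inhibitor wells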
# Pemphigus Ab inh: inhibitors of pemphigus antibody binding to human desmoglein-3 | DSG3-coupled beads, scFv-anti-DSG3-GFP binding, flow cytometry; hits give low values | binding (percent of control), % at 10 µM | 310,000 compounds, 0.48% hits;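 active = binding more than 3 SD below its plate's average and above zero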;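 note: hits lower antibody fragment binding to DSG3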
# bovine MsrA act: activators of bovine methionine sulfoxide reductase A. purified bovine MsrA, absorbance read-out. activation, % at 10.6 µM. 360,000 compounds, 0.3% hits; in the data active = activation above about 7.5%;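 note: 0% = vehicle and 100% = reference activator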
# rCAG binder: binds r(CAG) RNA repeats | r(CAG) RNA repeat, TO-PRO-1 dye displacement fluorescence | inhibition, % at 3 µM | 370,000 compounds, 1.3% hits;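 active = inhibition above the plate cutoff, the mean of all test compounds on that plate plus 3 SD, cut at about 35% in these data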;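 note: 0% = DMSO alone and 100% = 100 µM mitoxantrone as full dye displacement; higher means more dye released from RNA so lower well fluorescence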
# DAGLB inhibitor: diacylglycerol lipase beta (human) inhibition. Q8NCG7. HEK293T DAGLB membrane lysate, EnzChek fluorogenic substrate. inhibition, % at 5.17 µM. 340,000 compounds, 0.059% hits; in the data active = inhibition above about 34%;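 note: 0% = enzyme with vehicle and 100% = wells lacking enzyme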
# NadD inh: NadD (S. aureus) enzyme inhibition; AID 602399; inhibition, % at 20 µM; purified NadD enzyme, colorimetric absorbance read-out; 360,000 compounds, 0.78% hits; in the data active = inhibition above about 26%
# NadD conf: confirmation of Staphylococcus aureus NadD inhibitors | shares compounds with NadD inh | inhibition, % at 20 µM | purified S. aureus NadD, colorimetric enzyme assay | 2,000 compounds, 13% hits | AID 624309; in the data active = inhibition mostly above about 42%, no sharp cut-off; inactive = mostly below about 42%
# * marks the source's active call; other numbers are inactive results; nt = not tested or not shown.
SMILES,MsrA inh,Pemphigus Ab inh,bovine MsrA act,rCAG binder,DAGLB inhibitor,NadD inh,NadD conf
CN(CCC#N)C(=O)CSc1ncnc2sc(-c3ccccc3)cc12,1,99,-5,-1,-4,-2,nt
CCc1cc2c(=O)nc3n(c2s1)Cc1ccccc1/C3=C(/O)c1ccc(F)cc1,0,93,-3,14,12,36*,10
COc1ccc(Cn2c(C)nc3c(c2=O)c2nc4ccccc4nc2n3Cc2ccco2)cc1,4,91,-2,13,5,38*,18
Cc1ccccc1COc1ccc(/C(O)=C2/C(=O)C(=O)N(CCCn3ccnc3)C2c2ccco2)cc1 (stereo not drawn),0,97,-5,15,2,31*,53*
O=C(Nc1ccc(Cl)c(Cl)c1)Nc1nnc(-c2ccncc2)s1,-1,94,-4,16,1,61*,9
Cc1cc(C(=O)OCC(=O)Nc2sc3c(c2C#N)CCC(C)C3)c2ccccc2n1 (stereo not drawn),-1,86,-11,31,0,19,nt
O=C(NCc1ccco1)c1cccc2c1C(=O)c1ccc(N3CCC(Cc4ccccc4)CC3)cc1S2(=O)=O,nt,136,-2,nt,-19,39*,5
Cc1cccn2c(=O)c3cc(S(=O)(=O)c4ccc(Br)cc4)c(=N)n(C4CCCCC4)c3nc12,0,101,-2,2,1,27*,22
CC1CCCCN1c1nnc(NC(=O)c2cc(-c3ccc(Br)cc3)on2)s1 (stereo not drawn),2,99,0,5,5,31*,10
O=C(Nc1ccc(N2CCCC2)cc1)c1cc(Cl)ccc1Cl,1,71*,-2,14,13,52*,12
COc1ccccc1C(=O)NNC(=S)NC(=O)c1sc2ccccc2c1Cl,0,85,-2,4,3,64*,11
COC/C=C/C1=CC2=CC(=O)C(C)(OC(=O)c3cnc4ccccc4n3)C(=O)C2=CN1c1ccc(OC)cc1 (stereo not drawn),1,102,-5,19,14,33*,29
CCOc1ccc(C2=C(C=Nc3c(C)n(C)n(-c4ccccc4)c3=O)C(c3ccc(F)cc3)c3ccccc3O2)cc1 (stereo not drawn),nt,86,-4,nt,-3,46*,14
Cc1ccccc1NC(=O)c1ccc(N/N=C/c2ccccc2O)c([N+](=O)[O-])c1,0,92,-9,-1,-2,10,nt
Cc1occc1C(=O)N/N=C/C1=C(N2CCOCC2)C(=C/c2ccc(Cl)cc2Cl)/CC1,0,123,1,2,-1,24,nt
O=C(COc1ccc(/C=N/NC(=O)c2ccc(O)cc2)cc1)Nc1cccc([N+](=O)[O-])c1,2,95,-9,12,-4,28*,33
O=S(=O)(Nc1ccc2c(c1)nc1n2CCN(Cc2ccccc2)C1)c1ccc(Cl)cc1,2,96,-4,18,0,32*,43
CCCn1c(NC(=O)c2ccccc2)nc(Cc2ccccc2)c1-c1ccc(OC)cc1,nt,nt,nt,5,nt,nt,nt
Cc1ccc(-c2csc3nc(C)n(N)c(=O)c23)o1,0,95,-6,0,1,-1,nt
CC1(C(=O)NS(=O)(=O)c2ccccc2Cl)CCN1C(=O)C1(c2ccccc2)CCCC1 (stereo not drawn),-1,nt,-3,33,nt,-5,nt
N/C(=N\c1nc(CSc2nnnn2-c2ccccc2)cc(=O)[nH]1)Nc1ccccc1,-1,nt,nt,1,nt,nt,nt
CC(C)(C)S(=O)N1Cc2cc(C(=O)NCc3ccc(Oc4ccccc4)cc3)nc(-c3cccc(-c4cc5ccccc5o4)c3)c2[C@H]1CCO (stereo partly drawn),0,nt,-4,15,nt,35*,23
CC1(C(=O)NS(=O)(=O)c2ccc(C#N)cc2)CCN1C(=O)CCc1ccc(Cl)cc1Cl (stereo not drawn),1,nt,-2,26,nt,1,nt
O=C(N/N=C/c1ccc(Cl)c([N+](=O)[O-])c1)c1cc(-c2ccc3c4c(cccc24)CC3)n[nH]1,-2,99,-3,8,1,51*,1
O=C(CSc1nnc2c(n1)[nH]c1ccc(F)cc12)Nc1ccccc1F,0,97,-4,5,-3,-3,nt
CC(=O)Nc1ccc(NC(=O)c2ccc(NS(=O)(=O)c3cc(C(C)(C)C)cc(C)c3C)cc2)cc1,1,104,5,-11,4,15,nt
CC1=NN(c2ccccc2)C(=O)C1C=Nc1ccccc1O (stereo not drawn),nt,98,-4,nt,3,-6,nt
